Measurements taken from PubChem BioAssay AID1159580 (chemical genetic matrix, 2015).
In all, about 5,500 compounds went through this assay and about 2,000 (36%) were called active. About 18% were inconclusive and are not listed. Cut-off read from the data, not from the text of the source: active = normalized growth mostly below about 0.91 (no sharp cut-off); inconclusive = no clear call, values can overlap the other calls; inactive = mostly above about 0.92. This is one part of the list.

Assay: chemical genetic growth profiling, strain panel (AID 1159580);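 note: tested at 20 µM; growth read once vehicle control cultures reached saturation at 30 °C; 1 = growth at the plate median or of vehicle wells; lower values mean less growth of the strain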
Details: growth OD
[1] = S. cerevisiae deletion strains, locus YCL061C, strain MRC1, active compounds read low
[2] = S. cerevisiae deletion strains, locus YHR030C, strain SLT2, active compounds read low
[3] = S. cerevisiae deletion strains, locus YJL187C, strain SWE1, active compounds read low

Measured: normalized growth

Clc1ccccc1CN1CCc2sccc2C1
active: S. cerevisiae deletion strains, locus YNL071W, strain lat1, active compounds read low 0.906
inactive: S. cerevisiae deletion strains, locus YAL021C, strain ccr4, active compounds read low 1.01 | S. cerevisiae deletion strains, locus YAL026C, strain drs2, active compounds read low 1.01 | S. cerevisiae deletion strains, locus YAL030W, strain snc1, active compounds read low 1.01 | S. cerevisiae deletion strains, locus YBL061C, strain skt5, active compounds read low 1 | S. cerevisiae deletion strains, locus YBR009C, strain hhf1, active compounds read low 1.01 | S. cerevisiae deletion strains, locus YBR023C, strain chs3, active compounds read low 1.01 | S. cerevisiae deletion strains, locus YBR171W, strain sec66, active compounds read low 1.02 | S. cerevisiae deletion strains, locus YBR231C, strain swc5, active compounds read low 1.02 | S. cerevisiae deletion strains, locus YBR279W, strain paf1, active compounds read low 1.02 | S. cerevisiae deletion strains, locus YCL011C, strain gbp2, active compounds read low 1.01 | S. cerevisiae deletion strains, locus YCL016C, strain dcc1, active compounds read low 1.01 | [1] 1.01 | S. cerevisiae deletion strains, locus YCL069W, strain vba3, active compounds read low 1.01 | S. cerevisiae deletion strains, locus YCR088W, strain abp1, active compounds read low 1 | S. cerevisiae deletion strains, locus YDL005C, strain med2, active compounds read low 1.03 | S. cerevisiae deletion strains, locus YDL040C, strain nat1, active compounds read low 1.01 | S. cerevisiae deletion strains, locus YDR001C, strain nth1, active compounds read low 1.01 | S. cerevisiae deletion strains, locus YDR069C, strain doa4, active compounds read low 1 | S. cerevisiae deletion strains, locus YDR137W, strain rgp1, active compounds read low 0.879 | S. cerevisiae deletion strains, locus YDR159W, strain sac3, active compounds read low 1.03 | S. cerevisiae deletion strains, locus YDR195W, strain ref2 1.05 | S. cerevisiae deletion strains, locus YDR297W, strain sur2, active compounds read low 1.01 | S. cerevisiae deletion strains, locus YDR334W, strain swr1, active compounds read low 1.01 | S. cerevisiae deletion strains, locus YDR335W, strain msn5, active compounds read low 1.01 | S. cerevisiae deletion strains, locus YDR392W, strain spt3, active compounds read low 0.77 | S. cerevisiae deletion strains, locus YEL003W, strain gim4, active compounds read low 1.01 | S. cerevisiae deletion strains, locus YEL037C, strain rad23, active compounds read low 0.985 | S. cerevisiae deletion strains, locus YEL061C, strain CIN8 (second series), active compounds read low 1 | S. cerevisiae deletion strains, locus YER015W, strain faa2, active compounds read low 1.01 | S. cerevisiae deletion strains, locus YER016W, strain bim1, active compounds read low 1.01 | S. cerevisiae deletion strains, locus YER111C, strain swi4, active compounds read low 1.01 | S. cerevisiae deletion strains, locus YER155C, strain BEM2 (second series), active compounds read low 0.928 | S. cerevisiae deletion strains, locus YFR010W, strain ubp6, active compounds read low 0.995 | S. cerevisiae deletion strains, locus YGL167C, strain pmr1, active compounds read low 1 | S. cerevisiae deletion strains, locus YGL173C, strain kem1, active compounds read low 1.01 | S. cerevisiae deletion strains, locus YGL227W, strain vid30, active compounds read low 1.02 | S. cerevisiae deletion strains, locus YGL240W, strain doc1, active compounds read low 0.947 | S. cerevisiae deletion strains, locus YGL253W, strain hxk2, active compounds read low 1 | S. cerevisiae deletion strains, locus YHR013C, strain ard1, active compounds read low 1.07 | S. cerevisiae deletion strains, locus YHR027C, strain rpn1, active compounds read low 1.01 | [2] 1.04 | S. cerevisiae deletion strains, locus YHR079C, strain IRE1, active compounds read low 1.03 | S. cerevisiae deletion strains, locus YHR142W, strain chs7, active compounds read low 0.961 | S. cerevisiae deletion strains, locus YJL092W, strain hpr5, active compounds read low 1 | S. cerevisiae deletion strains, locus YJL095W, strain BCK1 (second series), active compounds read low 1.01 | S. cerevisiae deletion strains, locus YJL095W, strain BCK1, active compounds read low 0.985 | S. cerevisiae deletion strains, locus YJL115W, strain asf1, active compounds read low 1 | S. cerevisiae deletion strains, locus YJL129C, strain trk1, active compounds read low 0.973 | S. cerevisiae deletion strains, locus YJL154C, strain vps35, active compounds read low 1.01 | S. cerevisiae deletion strains, locus YJL164C, strain tpk1, active compounds read low 0.994 | S. cerevisiae deletion strains, locus YJL166W, strain qcr8, active compounds read low 0.981 | [3] 1.01 | S. cerevisiae deletion strains, locus YJR066W, strain TOR1, active compounds read low 0.969 | S. cerevisiae deletion strains, locus YKL160W, strain elf1, active compounds read low 0.987 | S. cerevisiae deletion strains, locus YKR026C, strain gcn3, active compounds read low 0.994 | S. cerevisiae deletion strains, locus YKR091W, strain srl3, active compounds read low 1.01 | S. cerevisiae deletion strains, locus YLL001W, strain dnm1, active compounds read low 1.02 | S. cerevisiae deletion strains, locus YLL026W, active compounds read low 1.01 | S. cerevisiae deletion strains, locus YLL041C, strain sdh2, active compounds read low 1 | S. cerevisiae deletion strains, locus YLR027C, strain aat2, active compounds read low 1.01 | S. cerevisiae deletion strains, locus YLR113W, strain HOG1, active compounds read low 0.98 | S. cerevisiae deletion strains, locus YLR221C, strain rsa3, active compounds read low 0.983 | S. cerevisiae deletion strains, locus YLR258W, strain gsy2, active compounds read low 1.01 | S. cerevisiae deletion strains, locus YLR262C, strain YPT6 (second series), active compounds read low 0.884 | S. cerevisiae deletion strains, locus YLR320W, strain mms22, active compounds read low 0.927 | S. cerevisiae deletion strains, locus YLR342W, strain FKS1, active compounds read low 1.01 | S. cerevisiae deletion strains, locus YLR357W, strain rsc2, active compounds read low 1.04 | S. cerevisiae deletion strains, locus YLR370C, strain arc18, active compounds read low 1.01 | S. cerevisiae deletion strains, locus YLR384C, strain iki3, active compounds read low 1.01 | S. cerevisiae deletion strains, locus YML120C, strain ndi1, active compounds read low 0.986 | S. cerevisiae deletion strains, locus YMR058W, strain fet3, active compounds read low 1.01 | S. cerevisiae deletion strains, locus YMR125W, strain sto1, active compounds read low 1.04 | S. cerevisiae deletion strains, locus YMR129W, active compounds read low 1.01 | S. cerevisiae deletion strains, locus YMR205C, strain PFK2, active compounds read low 0.998 | S. cerevisiae deletion strains, locus YMR231W, strain pep5, active compounds read low 1.01 | S. cerevisiae deletion strains, locus YNL183C, strain NPR1, active compounds read low 0.949 | S. cerevisiae deletion strains, locus YNL209W, strain ssb2, active compounds read low 1.01 | S. cerevisiae deletion strains, locus YNL248C, strain rpa49, active compounds read low 0.953 | S. cerevisiae deletion strains, locus YNL322C, strain KRE1 (second series), active compounds read low 1.01 | S. cerevisiae deletion strains, locus YNR049C, strain mso1, active compounds read low 1.01 | S. cerevisiae deletion strains, locus YOR001W, strain rrp6, active compounds read low 0.988 | S. cerevisiae deletion strains, locus YOR070C, strain gyp1, active compounds read low 1 | S. cerevisiae deletion strains, locus YOR080W, strain dia2, active compounds read low 1.01 | S. cerevisiae deletion strains, locus YOR083W, strain WHI5, active compounds read low 0.982 | S. cerevisiae deletion strains, locus YOR106W, strain vam3, active compounds read low 0.977 | S. cerevisiae deletion strains, locus YOR231W, strain MKK1, active compounds read low 1.02 | S. cerevisiae deletion strains, locus YOR265W, strain rbl2, active compounds read low 1.01 | S. cerevisiae deletion strains, locus YOR270C, strain vph1, active compounds read low 0.952 | S. cerevisiae deletion strains, locus YOR290C, strain snf2, active compounds read low 1 | S. cerevisiae deletion strains, locus YPL051W, strain arl3, active compounds read low 0.973 | S. cerevisiae deletion strains, locus YPL078C, strain atp4, active compounds read low 0.964 | S. cerevisiae deletion strains, locus YPL106C, strain sse1, active compounds read low 1.01 | S. cerevisiae deletion strains, locus YPL240C, strain hsp82, active compounds read low 1 | S. cerevisiae deletion strains, locus YPL256C, strain CLN2, active compounds read low 1.02

Cc1nn(Cc2ccccc2Cl)c(=N)s1
inactive: S. cerevisiae deletion strains, locus YAL013W, strain DEP1, active compounds read low 1.01 | S. cerevisiae deletion strains, locus YBR229C, strain ROT2, active compounds read low 0.999 | [1] 0.992 | S. cerevisiae deletion strains, locus YDL101C, strain DUN1, active compounds read low 0.991 | S. cerevisiae deletion strains, locus YDL134C, strain PPH21, active compounds read low 0.978 | S. cerevisiae deletion strains, locus YDR150W, strain NUM1, active compounds read low 0.971 | S. cerevisiae deletion strains, locus YEL061C, strain CIN8, active compounds read low 1.02 | S. cerevisiae deletion strains, locus YGR078C, strain PAC10, active compounds read low 0.997 | S. cerevisiae deletion strains, locus YGR229C, strain SMI1, active compounds read low 0.985 | [2] 0.959 | S. cerevisiae deletion strains, locus YHR087W, strain rtc3, active compounds read low 0.972 | [3] 0.995 | S. cerevisiae deletion strains, locus YJR043C, strain POL32, active compounds read low 0.991 | S. cerevisiae deletion strains, locus YJR075W, strain HOC1, active compounds read low 0.99 | S. cerevisiae deletion strains, locus YLR039C, strain RIC1, active compounds read low 0.939 | S. cerevisiae deletion strains, locus YLR058C, strain SHM2 (second series), active compounds read low 1.01 | S. cerevisiae deletion strains, locus YLR085C, strain ARP6, active compounds read low 1.03 | S. cerevisiae deletion strains, locus YLR262C, strain YPT6, active compounds read low 0.954 | S. cerevisiae deletion strains, locus YML094W, strain GIM5, active compounds read low 1.04 | S. cerevisiae deletion strains, locus YMR219W, strain ESC1, active compounds read low 0.998 | S. cerevisiae deletion strains, locus YMR263W, strain SAP30, active compounds read low 1 | S. cerevisiae deletion strains, locus YMR307W, strain GAS1, active compounds read low 0.981 | S. cerevisiae deletion strains, locus YNL153C, strain GIM3, active compounds read low 1.02 | S. cerevisiae deletion strains, locus YNL298W, strain CLA4 (second series), active compounds read low 0.932 | S. cerevisiae deletion strains, locus YNL322C, strain KRE1, active compounds read low 0.985 | S. cerevisiae deletion strains, locus YNR030W, strain Alg12, active compounds read low 0.988 | S. cerevisiae deletion strains, locus YOL006C, strain TOP1, active compounds read low 0.939 | S. cerevisiae deletion strains, locus YPL055C, strain LGE1, active compounds read low 1.06 | S. cerevisiae deletion strains, locus YPL241C, strain CIN2, active compounds read low 0.993 | S. cerevisiae deletion strains, locus YPR135W, strain CTF4, active compounds read low 0.972 | S. cerevisiae strains, strain wild type, active compounds read low 0.96
